# Unmarked numbers belong to inactive results. Records with an inconclusive call do not appear. The source made the active and inactive calls. Calls come from the whole dose curve.
# Target: Acetylcholinesterase (Homo sapiens) (UniProt P22303)
# Assay: Acetylcholinesterase (AChE) small molecule antagonists: fluorescence cell-based qHTS assay (AID 1347398); note: nearly all actives have a fitted effect of over 50% in size
# Settings: SH-SY5Y cells; Potency: AChE activity; outcome: AChE activity; series mostly up to 115 µM; activity change, negative = inhibition: at the top concentration
# Method in brief: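 Fluorimetric cell-based assay: intact SH-SY5Y cells, 30 min compound preincubation at 37 C, acetylthiocholine substrate with thiol probe Thiolite Green, 40 min RT development, fluorescence 490/520 nm.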
# % is set by controls: 0 for no effect and ±100 for the full control effect.
# Acetylcholinesterase (Homo sapiens), sequence (P22303 whole entry, looked up): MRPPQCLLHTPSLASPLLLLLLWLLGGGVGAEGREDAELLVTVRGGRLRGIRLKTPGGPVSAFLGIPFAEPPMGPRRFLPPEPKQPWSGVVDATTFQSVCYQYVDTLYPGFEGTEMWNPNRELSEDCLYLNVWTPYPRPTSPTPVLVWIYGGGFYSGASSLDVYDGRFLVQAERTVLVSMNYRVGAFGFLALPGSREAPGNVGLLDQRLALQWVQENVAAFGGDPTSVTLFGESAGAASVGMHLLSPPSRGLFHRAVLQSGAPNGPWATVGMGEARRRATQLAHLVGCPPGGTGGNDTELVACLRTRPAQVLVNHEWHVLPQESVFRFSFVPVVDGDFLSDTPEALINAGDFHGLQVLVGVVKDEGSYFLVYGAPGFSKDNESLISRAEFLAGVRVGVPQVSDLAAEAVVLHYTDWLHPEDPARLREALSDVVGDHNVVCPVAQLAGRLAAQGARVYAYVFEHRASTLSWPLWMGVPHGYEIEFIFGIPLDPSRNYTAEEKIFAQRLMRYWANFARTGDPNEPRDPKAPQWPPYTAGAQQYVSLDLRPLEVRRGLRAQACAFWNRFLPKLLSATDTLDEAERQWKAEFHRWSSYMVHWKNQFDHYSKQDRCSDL
SMILES,Potency,"activity change, negative = inhibition"
CCCN(CCC)S(=O)(=O)c1ccc(C(=O)O)cc1,inactive,–
CCOC(=O)C(C#N)=C(c1ccccc1)c1ccccc1,inactive,–
CCN1CCCC1=O,inactive,–
CC(C)(O)c1ccc(CNC(=O)c2cccnc2Oc2ccc3nonc3c2)cc1,–,-5.72%
CC[C@H]1OC(=O)[C@H](C)[C@@H](O[C@H]2C[C@@](C)(OC)[C@@H](O)[C@H](C)O2)[C@H](C)[C@@H](O[C@@H]2O[C@H](C)C[C@H](N(C)C)[C@H]2O)[C@](C)(O)C[C@@H](C)C(=O)[C@H](C)[C@@H](O)[C@]1(C)O,–,0.541% [at 53.7 µM]
Cc1c(C(=O)c2c[nH]n(C)c2=O)ccc(S(C)(=O)=O)c1C1=NOCC1,–,-3.29% [at 53.7 µM]
CC(=O)Oc1ccccc1C(=O)Nc1ncc([N+](=O)[O-])s1,inactive,–
Cc1cc(O)c(C(C)(C)C)cc1Sc1cc(C(C)(C)C)c(O)cc1C,–,-11.7%
O[C@@H]1CO[C@H]2[C@@H]1OC[C@@H]2O,–,6.07% [at 53.7 µM]
SCCOCCOCCS,–,1.35%
C1CC(COCC2CO2)CCC1COCC1CO1 (stereo not given),–,0.944%
O=C(O)COC(=O)Cc1ccccc1Nc1c(Cl)cccc1Cl,–,2.52% [at 53.7 µM]
CC(C)=CC=O,–,-6.73%
C=CCCC=C,–,-2.41%
CC(=O)O[C@]1(C(C)=O)CC[C@H]2[C@@H]3C=C(C)C4=CC(=O)CC[C@]4(C)[C@H]3CC[C@@]21C,inactive,–
CCOc1nc(F)cc2nc(S(=O)(=O)Nc3c(Cl)cccc3C(=O)OC)nn12,–,2.01%
Clc1sc(Cl)c(Cl)c1Cl,–,3.49%
O=C(O)c1cc(Cl)cc(Cl)c1,–,3.27%
CCc1cc(Cc2cc(CC)cc(C(C)(C)C)c2O)c(O)c(C(C)(C)C)c1,–,-9.05%
CCCC(=O)c1ccccc1,–,4.98%

SMILES,Potency,"activity change, negative = inhibition"
CC(C)C/C=C(\C=O)c1ccccc1,–,-12.5%
CN(C)CCOC(=O)C(c1ccccc1)C1(O)CCCC1 (stereo not given),–,0% [at 53.7 µM]
CCOc1ccccc1C(N)=O,inactive,–
CCCCOC(=O)COc1ccc(Cl)cc1Cl,inactive,–
COC(=O)c1ccc(O)cc1,inactive,–
C[C@@H](O)C(=O)O,–,3.37%
CC(=O)Nc1ccc(CC(=O)O)cc1,inactive,–
COc1cc2c(cc1OC)-c1cc(=Nc3c(C)cc(C)cc3C)n(C)c(=O)n1CC2,–,-6.13% [at 53.7 µM]
C/C=C(\C)C(=O)OCc1ccccc1,–,6.64%
Cc1cc(O)c(Cl)cc1C,–,-15.2%
CC(C)CCOCCC(C)C,–,-0.935%
CC1=C2[C@@H]([C@H](C)CC[C@H]2/C=C(\C)C(=O)O)[C@H](O)C1,–,7.92%
CO[C@]1(NC(=O)CSC(F)F)C(=O)N2C(C(=O)O)=C(CSc3nnnn3CCO)CO[C@H]21,–,-1.78% [at 53.7 µM]
Nc1ccc(N=Nc2ccccc2)c(N)n1,inactive,–
Cc1ccc2nc(-c3ccc(N)cc3)sc2c1S(=O)(=O)O,–,6.38% [at 53.7 µM]
CCCN1C=CN(C)C1,inactive,–
O=C(O)CS,inactive,–
O=C(NCC1CN(c2ccc(N3CCOCC3=O)cc2)C(=O)O1)c1ccc(Cl)s1 (stereo not given),–,2.49% [at 53.7 µM]
CCCCCCCCOc1ccc(C(=O)O)cc1,–,1.62%
CC(C)OC(=O)c1cc(C(=O)OC(C)C)cc([N+](=O)[O-])c1,–,-10%

# Target: Acetylcholinesterase (Homo sapiens) (UniProt P22303)
# Assay: Acetylcholinesterase (AChE) small molecule antagonists: enzyme-based qHTS assay with human liver microsomes (AID 1347399); note: nearly all actives have a fitted effect of over 60% in size
# Settings: Potency: qHTS inhibition; outcome: qHTS inhibition; series mostly up to 115 µM; activity change, negative = inhibition: at the top concentration
# Method in brief: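 Recombinant human AChE (50 mU/mL in the enzyme mix) and human liver microsomes (0.25 mg/mL final) were preincubated with compound and NADPH (0.25 mg/mL final) for 30 min at 37 C. Acetylthiocholine/DTNB was then added; thiocholine was read colorimetrically after 10 min at room temperature.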
SMILES,Potency,"activity change, negative = inhibition"
CCCN(CCC)S(=O)(=O)c1ccc(C(=O)O)cc1,inactive,–
CCOC(=O)C(C#N)=C(c1ccccc1)c1ccccc1,inactive,–
CCN1CCCC1=O,inactive,–
CC(C)(O)c1ccc(CNC(=O)c2cccnc2Oc2ccc3nonc3c2)cc1,–,-0.907%
CC[C@H]1OC(=O)[C@H](C)[C@@H](O[C@H]2C[C@@](C)(OC)[C@@H](O)[C@H](C)O2)[C@H](C)[C@@H](O[C@@H]2O[C@H](C)C[C@H](N(C)C)[C@H]2O)[C@](C)(O)C[C@@H](C)C(=O)[C@H](C)[C@@H](O)[C@]1(C)O,–,5.07% [at 53 µM]
Cc1c(C(=O)c2c[nH]n(C)c2=O)ccc(S(C)(=O)=O)c1C1=NOCC1,–,-0.237% [at 53 µM]
CC(=O)Oc1ccccc1C(=O)Nc1ncc([N+](=O)[O-])s1,inactive,–
Cc1cc(O)c(C(C)(C)C)cc1Sc1cc(C(C)(C)C)c(O)cc1C,–,2.7%
O[C@@H]1CO[C@H]2[C@@H]1OC[C@@H]2O,–,-0.443% [at 53 µM]
SCCOCCOCCS,–,-6.43%
C1CC(COCC2CO2)CCC1COCC1CO1 (stereo not given),–,-0.309%
O=C(O)COC(=O)Cc1ccccc1Nc1c(Cl)cccc1Cl,–,0.147% [at 53 µM]
CC(C)=CC=O,–,-0.659%
C=CCCC=C,–,-5.99%
CC(=O)O[C@]1(C(C)=O)CC[C@H]2[C@@H]3C=C(C)C4=CC(=O)CC[C@]4(C)[C@H]3CC[C@@]21C,inactive,–
CCOc1nc(F)cc2nc(S(=O)(=O)Nc3c(Cl)cccc3C(=O)OC)nn12,–,0.324%
Clc1sc(Cl)c(Cl)c1Cl,–,-1.07%
O=C(O)c1cc(Cl)cc(Cl)c1,–,-1.83%
CCc1cc(Cc2cc(CC)cc(C(C)(C)C)c2O)c(O)c(C(C)(C)C)c1,–,-0.41%
CCCC(=O)c1ccccc1,–,-0.254%

SMILES,Potency,"activity change, negative = inhibition"
CC(C)C/C=C(\C=O)c1ccccc1,–,-1.76%
CN(C)CCOC(=O)C(c1ccccc1)C1(O)CCCC1 (stereo not given),–,1.21% [at 53 µM]
CCOc1ccccc1C(N)=O,inactive,–
CCCCOC(=O)COc1ccc(Cl)cc1Cl,inactive,–
COC(=O)c1ccc(O)cc1,inactive,–
C[C@@H](O)C(=O)O,–,0.146%
CC(=O)Nc1ccc(CC(=O)O)cc1,inactive,–
COc1cc2c(cc1OC)-c1cc(=Nc3c(C)cc(C)cc3C)n(C)c(=O)n1CC2,–,-2.21% [at 53 µM]
C/C=C(\C)C(=O)OCc1ccccc1,–,-2.62%
Cc1cc(O)c(Cl)cc1C,–,1.36%
CC(C)CCOCCC(C)C,–,-0.807%
CC1=C2[C@@H]([C@H](C)CC[C@H]2/C=C(\C)C(=O)O)[C@H](O)C1,–,-2.57%
CO[C@]1(NC(=O)CSC(F)F)C(=O)N2C(C(=O)O)=C(CSc3nnnn3CCO)CO[C@H]21,–,-0.463% [at 53 µM]
Nc1ccc(N=Nc2ccccc2)c(N)n1,inactive,–
Cc1ccc2nc(-c3ccc(N)cc3)sc2c1S(=O)(=O)O,–,3.88% [at 53 µM]
CCCN1C=CN(C)C1,inactive,–
O=C(O)CS,inactive,–
O=C(NCC1CN(c2ccc(N3CCOCC3=O)cc2)C(=O)O1)c1ccc(Cl)s1 (stereo not given),–,1.02% [at 53 µM]
CCCCCCCCOc1ccc(C(=O)O)cc1,–,-4.27%
CC(C)OC(=O)c1cc(C(=O)OC(C)C)cc([N+](=O)[O-])c1,–,-1.67%
